Bioassay records from PubChem BioAssay.
The list is a sample of the results.
aSyn 5UTR act: Activators working through SNCA 5'UTR binding (MLPCN) | 300,000 compounds, 7.1% hits | activity score, % (tested at 7.5 µM), hits read low | alpha-synuclein 5'UTR reporter, activators screen; in the data active = activity score below about -60%
The depositor's hits bear a star.

SMILES	aSyn 5UTR act
COC(=O)CCC(=O)Oc1ccc(OC(=O)CCC(=O)OC)cc1	-62*
Cc1ccc2nc(C(O)C(O)c3nc4ccc(C)cc4[nH]3)[nH]c2c1 (configuration not stated)	-159*
CCn1cnc2cc(NCc3ccc(Br)cc3)ccc21	-140*
CCCCn1cnc2sc(-c3ccccc3)cc2c1=O	-213*
Nc1ccc2nc(-c3ccc(N)c(Cl)c3)[nH]c2c1	-115*
O=C(Nc1cc(F)c(Br)cc1F)c1ccc(Cl)cc1	-152*
CCOCC(=O)Nc1ccc(Br)c(C)c1	-120*
CCOc1ccc2nc(NC(=O)c3cnc(C)cn3)sc2c1	-68*
O=C(NCCCn1ccnc1)c1cc(-c2cccs2)on1	-294*
Cc1cc(C(=O)Nc2ccncc2)ccc1[N+](=O)[O-]	-65*
CC(C)(C)CC(=O)Nc1nnc(-c2cccs2)s1	-213*
O=C(Cn1cc(C(F)(F)F)ccc1=O)NCc1ccc(F)cc1	-75*
Cc1occc1C(=O)Nc1ccc2c(c1)CCC2	-188*
COc1ccc(-n2ncc3c(NCc4cccnc4)ncnc32)cc1	-149*
CCN(CC)CCCNc1nc2cc(OC)c(OC)cc2c2nc(-c3ccccc3)nn12	-76*
CC(C)(C)C(=O)NC(=S)NNC(=O)c1sc2ccccc2c1Cl	89
O=c1[nH]c(-c2ccccn2)nc2sc(-c3ccccc3)cc12	-91*
CCc1nnc(NC(=O)c2ccc3c(c2)C(=O)N(CC(C)C)C3=O)s1	-88*
O=[N+]([O-])c1cc([N+](=O)[O-])c(Oc2cccc(Cl)c2Cl)cc1NN1CCCCC1	36
O=C(CSCc1ccccc1)Nc1ccc(Cl)cn1	-134*
Cc1nc2cc(-c3ccc(Br)cc3)[nH]n2c(=O)c1Cl	-74*
O=C1C=C(NCCN2CCOCC2)C(=O)c2cnccc21	131
Cc1nn2c(-c3ccccc3)ccnc2c1-c1ccccc1	-139*
COC(=O)Oc1ccc(/C=C/C(=O)OC(C)C)cc1OC(=O)OC	-127*
Cc1ccc(NC(=O)Nc2cnc3ccccc3c2)cc1	-144*
SMILES	aSyn 5UTR act
CC(C)(C)Cc1nnc(NC(=O)CSc2ccccc2)s1	-137*
Cc1ccsc1/C=N/NC(=O)c1ccc([N+](=O)[O-])cc1	-88*
Clc1ccc(-c2csc(N/N=C/c3ccco3)n2)cc1	-156*
CC(C)(C)c1ccc(/C=C/C(=O)Nc2nncs2)cc1	-88*
COc1ccc(/C=N/NC(=O)c2cccnc2)cc1COc1ccc([N+](=O)[O-])c(C)c1	98
CCCCC(=O)NC(c1ccc(C(C)C)cc1)c1ccc2cccnc2c1O (configuration not stated)	112
COc1cccc(-c2nc(CS(=O)(=O)c3ccccc3)no2)c1	-126*
Cc1cnc(NC(=O)c2cc3c(C)nn(-c4ccccc4)c3s2)s1	-66*
CSc1ccc(/C=N/Nc2ccc(Cl)c(C(=O)O)c2)cc1	-134*
Fc1ccc(Cn2ccc(-c3cnc(-c4ccccc4)s3)n2)cc1	-140*
CCNC(=O)CCCOc1ccc(Cl)cc1Cl	-82*
CCOC(=O)c1c(C)oc2c1c(C(c1cccnc1)N1CCOCC1)c(O)c1ccccc12 (configuration not stated)	-245*
COc1cc(OC)c(C(=O)O/N=C(\N)c2cccc(C)c2)cc1OC	-67*
Cc1nc2c(-c3ccc(Cl)cc3)c(C)[nH]n2c(=O)c1Cc1ccccc1	78
C/C(=N\Nc1ccccc1C(=O)O)c1ccncc1	-132*
N#Cc1c(NC(=O)C2CCCO2)sc2c1CCCCCC2 (configuration not stated)	-98*
CCCCNC(=O)C1CCN(Cc2ccc(OCc3ccccc3)c(OC)c2)CC1	-115*
CCn1nnnc1SCC(=O)Nc1nc2ccccc2s1	-86*
COc1ccc(C(CC(=O)c2ccc(O)cc2)S(=O)(=O)c2ccc(C)cc2)cc1 (configuration not stated)	-250*
CC(C)(C)C(=O)Nc1nc2c(s1)CN(Cc1ccccc1)CC2	-92*
O=C(Nc1nc2c(s1)CN(Cc1ccccc1)CC2)C1CCCC1	-82*
CCC(=O)c1ccc(OCc2ccc(C(=O)OC)cc2)c(OC)c1	-75*
Cc1ccc(C)c(OCCn2cc(/C=C(\C#N)C(=O)NCc3ccco3)c3ccccc32)c1	52
Clc1ccccc1CSc1cc2c(nn1)-c1ccccc1CC2	-132*
O=c1oc2ccccc2cc1-c1nc2c(s1)CCc1ccccc1-2	-81*
SMILES	aSyn 5UTR act
CN1CCc2nc(NC(=O)c3cccc(OC(F)F)c3)sc2C1	-67*
Clc1ccc(OCc2nc(-c3ccncc3)no2)c(Cl)c1	-132*
COc1ccc(NC(=O)NC2CCCCCCC2)cc1	-139*
Cc1ccc2nc(-c3ccc4c(c3)NC(=O)CO4)cn2c1	-80*
CCN(CC)c1ccc(/C=N/NC(=S)NC)c(O)c1	-94*
O=C(Nc1cccc(Cl)c1)Nc1ccc(Br)cc1F	-115*
O=C(N/N=C/c1ccc(O)cc1)Nc1cccc2nsnc12	-73*
CCOCCOC(=O)C1=C(C)Nc2ccc(C)cc2S1	-92*
